Screening results from PubChem BioAssay.
ALR H2O2 inh: inhibitors of human ALR sulfhydryl oxidase, primary screen, biochemical, H2O2 detection, HRP-luminol luminescence, single point. inhibition, % (concentration not given with the values). FAD-linked sulfhydryl oxidase ALR (Homo sapiens), P55789. AID 485317, 2010. purified ALR, DTT oxidation. actives 3.8% (n = 290,000);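 active means mean replicate inhibition above about 79%, with every replicate also reaching it, limit read from the data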
VLA-4 inh: inhibition in human VLA-4 binding assay, primary screen, VLA-4 allosteric modulator project, MLPCN library, flow cytometry, VLA-4 expressing cells; Integrin alpha-4 (Homo sapiens), P13612; ligand binding flow cytometry; inhibition, % (about 7 µM as worked out from the volumes in the protocol); actives 0.2% (n = 330,000); AID 2557, 2010; in the data active means inhibition above about 50%
SUMO Mot1 rescue: yeast Mot1-301 growth rescue at high temperature, primary screen, SUMOylation pathway inhibitor project, S. cerevisiae, ATP luminescence, 38.5C. S. cerevisiae Mot1-301 growth rescue; percent above DMSO median, 100 means doubled. growth rescue, % at 18.8 µM. actives 1% (n = 320,000). AID 2716, 2010;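 active means every valid replicate shows activation above 250% relative to neutral control wells; inactive means the rest, any valid replicate at or below 250%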;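 further: OY570 slx delta 5 strain wells were the positive control but not used for scaling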
Efflux pump mplx: inhibitors of Candida efflux pumps in yeast, primary screen, S. cerevisiae, Nile Red, multiplex | S. cerevisiae Candida pump triplex | inhibition, % at 10 µM | actives 0.44% (n = 330,000) | AID 485275, 2010;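 active means plate passing quality check with inhibition over a set limit, or well fluorescence over plate mean plus 4 SD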;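 further: Nile Red retained in pooled yeast measured as flow cytometry median fluorescence; 0% = buffer negative control and 100% = Enniatin B positive control; higher means more Nile Red kept so more efflux inhibition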
Bfl-1 A1 inh: caspase 3/7 activation in MEF A1-2A-BIM cells, primary screen, A1 inhibitor project, cell-based, luminescence, HTS | Caspase-Glo 3/7 luminescence, 3 h; percent of clofoctol response, vehicle zero | caspase activation, % (no concentration beside the values) | actives 0.066% (n = 330,000);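 active means over half of replicate activation scores above 10%, or exactly half above 10 with the replicate mean above 10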
AHR activator: AHR activators, primary screen, cell-based, luminescence, luciferase reporter, human; AID 2796, 2010; actives 2.5% (n = 320,000); AHR-responsive luciferase reporter cells; activation, % at 5 µM; Aryl hydrocarbon receptor (Homo sapiens), P35869; in the data active means activation above about 47%;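 further: 0% = vehicle wells and 100% = reference agonist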
Target sequence (P35869 whole entry, looked up): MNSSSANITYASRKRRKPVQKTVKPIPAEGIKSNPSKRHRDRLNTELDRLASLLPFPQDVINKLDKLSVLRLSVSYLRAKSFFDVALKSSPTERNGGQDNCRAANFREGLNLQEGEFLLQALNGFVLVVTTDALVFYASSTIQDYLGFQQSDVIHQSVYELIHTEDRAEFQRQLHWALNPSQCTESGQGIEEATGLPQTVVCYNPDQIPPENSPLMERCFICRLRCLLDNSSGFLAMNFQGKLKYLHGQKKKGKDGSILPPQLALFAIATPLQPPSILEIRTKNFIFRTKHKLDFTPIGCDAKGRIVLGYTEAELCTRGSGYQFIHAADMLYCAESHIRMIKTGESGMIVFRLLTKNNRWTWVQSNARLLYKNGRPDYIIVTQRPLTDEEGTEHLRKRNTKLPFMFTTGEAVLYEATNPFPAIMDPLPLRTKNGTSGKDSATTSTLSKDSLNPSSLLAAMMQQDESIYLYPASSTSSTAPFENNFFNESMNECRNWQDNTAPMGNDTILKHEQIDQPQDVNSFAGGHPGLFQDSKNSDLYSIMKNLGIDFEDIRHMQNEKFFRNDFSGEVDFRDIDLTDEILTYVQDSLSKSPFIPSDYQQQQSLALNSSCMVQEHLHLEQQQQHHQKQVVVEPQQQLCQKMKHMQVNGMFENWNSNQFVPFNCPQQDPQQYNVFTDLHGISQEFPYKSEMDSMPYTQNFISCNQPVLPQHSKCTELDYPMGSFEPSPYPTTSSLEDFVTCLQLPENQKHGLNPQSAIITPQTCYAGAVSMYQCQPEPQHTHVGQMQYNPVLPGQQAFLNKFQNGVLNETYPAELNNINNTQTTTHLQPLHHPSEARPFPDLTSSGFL
The depositor's hits bear a star; i = inactive; x = not tested or not shown. Compounds with a hit are over-represented: about 7.2% of the library has one in this group of screens.

SMILES	ALR H2O2 inh	VLA-4 inh	SUMO Mot1 rescue	Efflux pump mplx	Bfl-1 A1 inh	AHR activator
COc1ccccc1-n1cc(-c2ccc([N+](=O)[O-])cc2)[nH]c1=S	1	20	-4	0	1	63*
O=C(CCCn1c(=S)[nH]c2cc3c(cc2c1=O)OCO3)NC1CC1	-1	-25	24	0	0	17
Cc1nc(NC(=O)c2ccc(F)cc2)nc2cc3c(cc12)OCO3	-3	1	-14	0	0	65*
c1cc2c(cc1Nc1nc(-c3ccc4c(c3)OCO4)cs1)OCCO2	-7	-3	i	0	-1	25
CCN(CC)C(=O)C1=C(C)NC(=S)NC1c1cccs1 (stereo not drawn)	-2	-1	-6	0	1	-1
Cc1csc(N/N=C/c2c(F)cccc2Cl)n1	27	-4	-9	0	-1	57*
N#C/C(=C\c1cccnc1)C(=O)Nc1cccc(Cl)c1	88*	-1	4	0	1	2
COc1cc(/C=N/NS(=O)(=O)c2ccc(C)c([N+](=O)[O-])c2)cc([N+](=O)[O-])c1O	93*	2	6	0	0	1
COC(=O)C1CCN(C(=O)c2oc3c(Cl)cc(C)cc3c2C)CC1	0	1	-16	0	-1	8
Cc1c(NC(=O)c2ccccc2)c(=O)n(-c2ccccc2)n1C	0	8	206	0	0	0
Cc1csc(NC(=O)CSCC(=O)Nc2ccccc2)n1	92*	-12	28	0	0	2
CC(CN1c2ccccc2Sc2ccccc21)N(C)C (stereo not drawn)	99*	6	103	0	1	3
CCOC(=O)N1CCC(N2CCCC(C(=O)c3cccc(OC)c3)C2)CC1 (stereo not drawn)	-1	-4	252	0	0	4
CCOC(=O)c1ccc(N2C(=O)CC(Sc3nc(C)cc(C)n3)C2=O)cc1 (stereo not drawn)	22	-5	-4	0	-1	x
CCSc1ccc2c(c1)N(CCCN1CCN(C)CC1)c1ccccc1S2	97*	34	-15	0	2	5
Cc1ccc(S(=O)(=O)NCC(=O)NCC(=O)N2CCC(C)CC2)cc1	-3	15	263	0	0	1
O=C(CS(=O)c1ccccc1[N+](=O)[O-])Oc1ccc(Br)cc1 (stereo not drawn)	78*	1	156	0	1	0
COc1cccc(-c2nc(-c3ccccc3)c(-c3ccccc3)[nH]2)c1OCC(=O)O	5	-4	-21	0	1	x
COc1ccc(CCNC(=O)C2CCCN(S(=O)(=O)c3ccccc3)C2)cc1 (stereo not drawn)	-4	3	-1	0	1	-1
COc1ccc(OCCSc2nnc(CCNC(=O)c3ccc(Cl)c(Cl)c3)n2C)cc1	-2	-13	-10	0	0	0
Fc1ccc(CSc2nnc(-c3cnccn3)n2Cc2ccco2)cc1	87*	-3	0	0	0	1
COc1cc(/C=N/NC(=O)Cc2cccs2)c([N+](=O)[O-])cc1OC	-9	30	1	0	1	49*
COc1ccccc1N1CCN(c2ncnc3c2oc2ccccc23)CC1	3	4	219	0	0	9
COc1ccc(-c2coc3cc(O)ccc3c2=O)cc1O	77*	6	-4	0	1	-1
O=C1CN(C(=O)CN2CCOCC2)C(c2ccccc2)c2cc(Br)ccc2N1 (stereo not drawn)	7	21	-12	0	2	57*
CSc1ccc(-c2nc(CSCC(=O)NCCCN3CCOCC3)c(C)o2)cc1	x	1	-23	0	0	1
O=C1CCNc2c(Cl)cc(Cl)cc21	x	7	-14	0	1	5
N=C1/C(=C\c2ccc(Br)o2)C(=O)N=C2SC(CC(=O)N3CCCCC3)=NN12	97*	-3	19	1	0	-1
CC(C)n1cc(/C=C2/NC(=O)N(c3cccc(Cl)c3)C2=O)c2ccccc21	x	12	0	0	0	63*
COc1cc(/C=C/c2sc3ccccc3[n+]2CCCS(=O)(=O)[O-])ccc1O	99*	0	-35	1	-2	0
